# Several values for one entry are separate records, joined by “and”; a condition that tells them apart may be missing. Equal values may be shown once. Read-outs that look alike come from different tables or passages of the source.
# Assays:
# [1] = test system: AAK1; conditions: concentration: 1 μM, replicates: in singlicate, n = 1
# [2] = test system: ABL1-nonphosphorylated; conditions: concentration: 1 μM, replicates: in singlicate; n = 1
# [3] = test system: ABL1-phosphorylated; conditions: concentration: 1 μM, replicates: in singlicate, n = 1
# [4] = test system: ABL2; conditions: concentration: 1 μM, replicates: in singlicate, n = 1
# [5] = test system: ACVR1B; conditions: concentration: 1 μM, replicates: in singlicate, n = 1
# [6] = test system: ACVR1; conditions: concentration: 1 μM, replicates: in singlicate; n = 1
# [7] = test system: ACVR2A; conditions: concentration: 1 μM, replicates: in singlicate; n = 1
# [8] = test system: ACVR2B; conditions: concentration: 1 μM, replicates: in singlicate, n = 1
# [9] = test system: ACVRL1; conditions: concentration: 1 μM, replicates: in singlicate; n = 1
# [10] = test system: T1, ADCK3; conditions: concentration: 1 μM, replicates: in singlicate, n = 1
# T1 construct: gene CABC1
# [11] = test system: ADCK4; conditions: concentration: 1 μM, replicates: in singlicate, n = 1
# [12] = test system: AKT1; conditions: concentration: 1 μM, replicates: in singlicate, n = 1
# [13] = test system: AKT2; conditions: concentration: 1 μM, replicates: in singlicate, n = 1
# [14] = test system: AKT3; conditions: concentration: 1 μM, replicates: in singlicate, n = 1
# [15] = test system: ALK; conditions: concentration: 1 μM, replicates: in singlicate, n = 1
# [16] = test system: T2, AMPK-alpha1; conditions: concentration: 1 μM, replicates: in singlicate, n = 1
# T2 construct: gene PRKAA1
# [17] = test system: T3, p38-alpha;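 also: kd values determined as follow-up on hits from a single-replicate KINOMEscan panel screen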
# T3 construct: gene MAPK14
# 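For %Inh in this document: KINOMEscan kinase panel screen.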
smiles,measurement,setting,value
COc1ccc(Nc2nccc(N3CCC(NC(=O)Nc4cccc(C(C)=O)c4)C3)n2)cc1 (centres unmarked) [GSK1379731],%Inh,[1],0%
same,%Inh,[2],0%
same,%Inh,[3],0%
same,%Inh,[4],7%
same,%Inh,[5],0%
same,%Inh,[6],0%
same,%Inh,[7],0%
same,%Inh,[8],11%
same,%Inh,[9],0%
same,%Inh,[10],0%
same,%Inh,[11],11%
same,%Inh,[12],0%
same,%Inh,[13],0%
same,%Inh,[14],0%
same,%Inh,[15],15%
same,%Inh,[16],0%
N#Cc1c(N2CCOCC2)sc(-c2ccn[nH]2)c1-c1ccc(Cl)cc1,%Inh,[1],70%
same,%Inh,[2],42%
same,%Inh,[3],0%
same,%Inh,[4],9%
same,%Inh,[5],15%
same,%Inh,[6],0%
same,%Inh,[7],0%
same,%Inh,[8],0%
same,%Inh,[9],0%
same,%Inh,[10],12%
same,%Inh,[11],0%
same,%Inh,[12],0%
same,%Inh,[13],0%
same,%Inh,[14],0%
same,%Inh,[15],0%
same,%Inh,[16],9%
O=C1Cc2cc(Nc3nc(NCc4cccc(S(=O)(=O)C(F)(F)F)c4)ncc3C(F)(F)F)ccc2N1,%Inh,[1],8%
same,%Inh,[2],0%
same,%Inh,[3],0%
same,%Inh,[4],0%
same,%Inh,[5],0%
same,%Inh,[6],3%
same,%Inh,[7],0%
same,%Inh,[8],0%
same,%Inh,[9],0%
same,%Inh,[10],0%
same,%Inh,[11],2%
same,%Inh,[12],0%
same,%Inh,[13],1%
same,%Inh,[14],0%
same,%Inh,[15],0%
same,%Inh,[16],2%
Cc1cccc(-c2nc(-c3ccc(S(C)(=O)=O)cc3)sc2-c2ccncc2)c1,Kd,[17],540 nM
same,%Inh,[1],8%
same,%Inh,[2],0%
same,%Inh,[3],0%
same,%Inh,[4],29%
same,%Inh,[5],0%
same,%Inh,[6],0%
same,%Inh,[7],0%
same,%Inh,[8],0%
same,%Inh,[9],0%
same,%Inh,[10],0%
same,%Inh,[11],0%
same,%Inh,[12],0%
same,%Inh,[13],20%
same,%Inh,[14],0%
same,%Inh,[15],5%
same,%Inh,[16],1%
Cc1c(Cn2c(C)nn3c(=O)cc(N4CCOC(C)C4)nc23)cccc1C(F)(F)F (centres unmarked) [GSK2344444],%Inh,[1],0%
same,%Inh,[2],0%
same,%Inh,[3],0%
same,%Inh,[4],11%
same,%Inh,[5],0%
same,%Inh,[6],0%
same,%Inh,[7],22%
same,%Inh,[8],0%
same,%Inh,[9],5%
same,%Inh,[10],3%
same,%Inh,[11],0%
same,%Inh,[12],0%
same,%Inh,[13],6%
same,%Inh,[14],0%
same,%Inh,[15],0%
same,%Inh,[16],0%
COc1cc(Nc2nccc(N3CCC(NC(=O)c4cccc(NC(C)=O)c4)C3)n2)cc(OC)c1OC (centres unmarked) [GSK1379754],%Inh,[1],76%
same,%Inh,[2],0%
same,%Inh,[3],0%
same,%Inh,[4],13%
same,%Inh,[5],0%
same,%Inh,[6],63%
same,%Inh,[7],17%
same,%Inh,[8],18%
same,%Inh,[9],0%
same,%Inh,[10],10%
same,%Inh,[11],36%
same,%Inh,[12],0%
same,%Inh,[13],0%
same,%Inh,[14],0%
same,%Inh,[15],29%
same,%Inh,[16],8%
Fc1ccc(-c2ncn(CCCN3CCOCC3)c2-c2ccccn2)cc1 [SB-211742],%Inh,[1],0%
same,%Inh,[2],39%
same,%Inh,[3],12%
same,%Inh,[4],7%
same,%Inh,[5],1%
same,%Inh,[6],0%
same,%Inh,[7],0%
same,%Inh,[8],19%
same,%Inh,[9],0%
same,%Inh,[10],3%
same,%Inh,[11],6%
same,%Inh,[12],15%
same,%Inh,[13],4%
same,%Inh,[14],0%
same,%Inh,[15],19%
same,%Inh,[16],10%
Cc1c2ccc(N(C)c3ccnc(Nc4cccc(S(N)(=O)=O)c4)n3)cc2nn1Cc1ccccc1.Cl.Cl [GW787226],%Inh,[1],2%
same,%Inh,[2],98.4%
same,%Inh,[3],61%
same,%Inh,[4],71%
same,%Inh,[5],6%
same,%Inh,[6],0%
same,%Inh,[7],0%
same,%Inh,[8],0%
same,%Inh,[9],12%
same,%Inh,[10],0%
same,%Inh,[11],0%
same,%Inh,[12],0%
same,%Inh,[13],0%
same,%Inh,[14],0%
same,%Inh,[15],0%
same,%Inh,[16],17%
O=C1NC(=O)C(N2CCc3ccccc32)=C1c1cccc(Cl)c1 [SB-408010],%Inh,[1],2%
same,%Inh,[2],33%
same,%Inh,[3],0%
same,%Inh,[4],10%
same,%Inh,[5],14%
same,%Inh,[6],0%
same,%Inh,[7],0%
same,%Inh,[8],7%
same,%Inh,[9],13%
same,%Inh,[10],17%
same,%Inh,[11],0%
same,%Inh,[12],5%
same,%Inh,[13],0%
same,%Inh,[14],5%
same,%Inh,[15],0%
same,%Inh,[16],0%
Cc1nnc(-c2ccc(C)c(-c3ccc(C(=O)Nc4ccc(NS(C)(=O)=O)cc4)cc3)c2)o1 [GW702865],Kd,[17],140 nM
same,%Inh,[1],0%
same,%Inh,[2],0%
same,%Inh,[3],0%
same,%Inh,[4],0%
same,%Inh,[5],0%
same,%Inh,[6],0%
same,%Inh,[7],0%
same,%Inh,[8],0%
same,%Inh,[9],0%
same,%Inh,[10],20%
same,%Inh,[11],14%
same,%Inh,[12],0%
same,%Inh,[13],12%
same,%Inh,[14],0%
same,%Inh,[15],6%
same,%Inh,[16],17%
NCCNS(=O)(=O)c1ccc(-c2ccnc3[nH]ccc23)cc1 [GSK977617],%Inh,[1]; 1 µM,67% and 57%
same,%Inh,[2],0%
same,%Inh,[3]; 1 µM,9% and 0%
same,%Inh,[4]; 1 µM,22% and 1%
same,%Inh,[5]; 1 µM,3% and 0%
same,%Inh,[6],0%
same,%Inh,[7],0%
same,%Inh,[8]; 1 µM,2% and 0%
same,%Inh,[9],0%
same,%Inh,[10]; 1 µM,0% and 6%
same,%Inh,[11]; 1 µM,32% and 21%
same,%Inh,[12]; 1 µM,77% and 66%
same,%Inh,[13]; 1 µM,15% and 10%
same,%Inh,[14]; 1 µM,88% and 83%
same,%Inh,[15]; 1 µM,60% and 36%
same,%Inh,[16]; 1 µM,50% and 38%
Fc1ccc(-c2ncn(CCCN3CCOCC3)c2-c2cccnc2)cc1 [SB-211743],%Inh,[1],0%
same,%Inh,[2],30%
same,%Inh,[3],34%
same,%Inh,[4],0%
same,%Inh,[5],0%
same,%Inh,[6],2%
same,%Inh,[7],0%
same,%Inh,[8],0%
same,%Inh,[9],6%
same,%Inh,[10],1%
same,%Inh,[11],0%
same,%Inh,[12],0%
same,%Inh,[13],0%
same,%Inh,[14],10%
same,%Inh,[15],0%
same,%Inh,[16],4%
